Compound activity: PubChem BioAssay, several laboratories
SSB-PriA inh – blocks PriA binding to SSB C-terminal tail | AlphaScreen SSBct-PriA binding, biotinylated peptide | inhibition, % at 33 µM | 0.6% of 430,000 active | AID 1272365; in the data active means inhibition mostly above about 37%, no sharp cut-off; inactive means mostly below about 20%;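 further: plate controls were negative control peptide for no effect and reference peptide for full effect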
Rv3671c inh – Rv3671c (M. tuberculosis) protease inhibition; P9WHR9; inhibition, % at 5.96 µM; 0.048% of 320,000 active; AID 2606; in the data active means inhibition above about 38%;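 further: extracellular domain of Rv3671c used as enzyme; 0% = enzyme with DMSO and 100% = no enzyme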
Target sequence (P9WHR9 whole entry, looked up, the tested form may be a part): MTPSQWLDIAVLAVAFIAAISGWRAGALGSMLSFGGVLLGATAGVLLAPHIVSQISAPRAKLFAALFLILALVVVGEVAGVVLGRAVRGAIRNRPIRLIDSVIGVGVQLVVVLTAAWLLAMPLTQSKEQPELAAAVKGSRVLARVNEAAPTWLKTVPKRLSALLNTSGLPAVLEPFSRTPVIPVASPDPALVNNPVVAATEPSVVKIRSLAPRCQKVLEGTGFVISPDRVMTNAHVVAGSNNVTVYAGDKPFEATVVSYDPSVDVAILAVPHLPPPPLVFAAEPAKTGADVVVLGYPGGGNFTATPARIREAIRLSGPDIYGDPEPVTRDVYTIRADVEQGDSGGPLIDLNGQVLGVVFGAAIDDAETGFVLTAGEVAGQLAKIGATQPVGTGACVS
PrPC surface inh – cell surface PrPC inhibition, primary TR-FRET screen. TR-FRET read-out. inhibition, % at 13.8 µM. 0.43% of 370,000 active; in the data active means inhibition above about 24%; further: 0% = median of the test wells and 100% = reference compound wells
PrP 5UTR inh – suppresses PrP 5' UTR mRNA reporter expression. cell-based PrP 5' UTR mRNA reporter, plate reader. inhibition, % (concentration not given with the values). 0.35% of 340,000 active. AID 488862; in the data active means inhibition above about 52%; further: 0 = median of the neutral control wells
FadD28 binding – blocks FadD28 binding to the bisubstrate probe. fluorescence polarization. inhibition, % at 12.5 µM. 0.22% of 360,000 active. AID 588549; in the data active means inhibition above about 8.5%, passing the limit was not always enough
UGM FP inh – blocks M. tuberculosis UGM enzyme; AID 504406; 0.06% of 320,000 active; inhibition, % at 10 µM; P9WIQ1; purified UGM, fluorescence polarization probe displacement; in the data active means inhibition above about 10%, passing the limit was not always enough
Active calls of the source: *; . = no result shown. Sampled rows, rich in hits. Any-hit rate of the full collection: about 1.2%.

SMILES	SSB-PriA inh	Rv3671c inh	PrPC surface inh	PrP 5UTR inh	FadD28 binding	UGM FP inh
Cc1ccc2nc(NC(=S)NC(=O)c3ccco3)sc2c1	-9	-12	9	-95	-4	2
COc1ccccc1OCC(=O)N1CCN(Cc2nc3ccccc3[nH]2)CC1	0	.	.	.	.	.
COc1cc(OC)c(NC(=O)c2cc(-c3cc[nH]c3)n[nH]2)cc1Cl	29*	.	.	.	.	.
COC(=O)N1CCc2ccc(NS(=O)(=O)CC34CCC(CC3=O)C4(C)C)cc2C1 (centres undefined)	-14	.	.	.	.	.
CSc1ccc(-c2sc(Nc3cccc4ccccc34)n[n+]2-c2ccccc2)cc1	47*	-27	-6	-11	-1	2
Nc1cc(Cl)c2nonc2c1[N+](=O)[O-]	-27	-14	56*	-22	-16	2
Cc1n[nH]c(=S)n1N=Cc1ccccc1OCc1ccc(Cl)cc1Cl	-6	.	.	.	.	.
CN(C)S(=O)(=O)c1cccc(NC(=S)N/N=C/c2cc(Br)ccc2O)c1	.	-1	-4	33	2	-2
CSc1ccccc1NC(=O)C(=O)NCC1CCN(S(=O)(=O)c2cccnc2)CC1	-15	.	.	.	.	.
Cc1cc(C(=O)NCC(Cc2cccc(F)c2)N2CCCC2=O)c(C)o1 (centres undefined)	-2	.	.	.	.	.
NNc1nc(N)nc(-c2ccccn2)n1	152*	.	.	.	.	.
Cc1cc(-c2csc(Nc3ccc(S(C)(=O)=O)cc3)n2)c(C)o1	-10	.	.	.	.	.
COCC(=O)N1CCCc2ccc(NS(=O)(=O)CC34CCC(CC3=O)C4(C)C)cc21 (centres undefined)	36*	.	.	.	.	.
CC[C@H](C)NC(=O)C(=O)NCCOC	-4	.	.	.	.	.
CC(=O)c1sc(NC(=O)c2sc3nc(-c4ccccc4)cn3c2C)nc1C	9	.	.	.	.	.
Cc1c(C)n(C)c2ccc(C(=O)NCc3cccs3)cc12	10	-22	-15	-9	12*	-2
O=[N+]([O-])c1ccccc1S(=O)(=O)NCC(c1cccc2ccccc12)N1CCOCC1 (centres undefined)	37*	.	.	.	.	.
COc1cccc(-n2ccnc2SCC(=O)N2CCCc3ccccc32)c1	30	-3	-4	-4	-5	1
O=C(Nc1nc(-c2ccccn2)cs1)c1ccc(Cl)c([N+](=O)[O-])c1	58	.	.	.	.	.
COc1ccc(F)cc1S(=O)(=O)NCC[C@H](O)c1ccoc1	-5	.	.	.	.	.
Cc1cc(C)n(-c2nc3ccccc3s2)n1	-16	-3	2	-38	0	0
CCCOC(=O)c1ccc(NC(=O)c2cc(OC)c(OC)c(OC)c2Br)cc1	-10	-8	5	0	13*	-3
CN(C)c1ccc(-c2nc3ccccc3n2CCOc2ccccc2)cc1	29*	.	.	.	.	.
O=S(=O)(NC1c2cccc3cccc(c23)C1N1CCNCC1)c1ccccc1 (centres undefined)	20	1	-10	-7	-1	-1
O=[N+]([O-])c1ccc(NN=Cc2ccc[nH]2)cc1	55*	.	.	.	.	.
SMILES	SSB-PriA inh	Rv3671c inh	PrPC surface inh	PrP 5UTR inh	FadD28 binding	UGM FP inh
O=C(CCCN1C(=O)/C(=C\c2ccco2)SC1=S)Nc1ccc(O)cc1C(=O)O	-2	-23	-7	-2	40*	0
COc1ccc(N2CCN(Cc3csc(C)c3-c3ccc(C)cc3)CC2)cc1	91*	3	-1	4	0	1
O=C(NCCOc1ccc(-c2ccccn2)nn1)c1ccco1	116*	.	.	.	.	.
N#Cc1cccnc1OC1CCN(C(=O)Nc2ccccc2F)CC1	-26	.	.	.	.	.
CCN1CCN(c2oc(COc3ccc(-c4ccccc4)cc3)nc2C#N)CC1	41*	-2	1	-18	-3	-1
Nc1ccccc1-c1n[nH]c(-c2ccccn2)n1	107*	.	.	.	.	.
CCOC(=O)c1cc(NC(=O)C2C3CCC(O3)C2C(=O)O)cc(C(=O)OCC)c1 (centres undefined)	53*	5	3	-13	0	.
Cc1nc(-c2ccc(N3CCN(C(=O)CSc4nc5ccccc5o4)CC3)nc2)no1	-9	.	.	.	.	.
O=[N+]([O-])c1cc(CN2CCN(c3ccccc3)CC2)c(O)c2ncccc12	75	4	16	24	-1	1
Clc1c2ccccc2cc2cccnc12	-35	.	.	.	.	.
Cc1ccc(NS(=O)(=O)c2ccc(N3CCN(c4ccc(O)cc4)CC3)c([N+](=O)[O-])c2)c(C)c1	63*	8	2	0	-2	2
O=C1c2cccc3cccc(c23)C(=O)N1CCc1ccc(S(=O)(=O)NCc2ccco2)cc1	-19	.	.	.	.	.
CC(C)C1Nc2c(O)cc(Cl)c([N+](=O)[O-])c2C2C=CCC21 (centres undefined)	9	.	-3	-17	25*	.
O=C(Nc1ccccc1-c1cn2ccsc2n1)c1ccc(Cn2ccnc2)cc1	39*	.	.	.	.	.
O=C1CC(c2ccc(O)cc2)Oc2cc(O)cc(O)c21 (centres undefined)	-13	-20	1	-20	-4	3
O=C(Nc1nc(-c2ccccn2)cs1)c1ccc(Oc2ccc(C(=O)Nc3nc(-c4ccccn4)cs3)cc2)cc1	25	.	.	.	.	.
CN(c1ccccc1)S(=O)(=O)c1ccc(C(=O)Nc2nc(-c3ccc(Br)s3)cs2)cc1	-13	.	.	.	.	.
Cc1cc(C(=O)NCCn2ccnc2-c2ncccn2)no1	-7	.	.	.	.	.
CCCCC#Cc1ccccc1COC[B-](F)(F)F	.	.	29*	.	.	.
c1ccc(C2=Nc3c(ccc4ccccc34)C(c3ccncc3)=NN2)cc1	47*	6	-4	-23	-2	-2
O=C1N/C(=N\S(=O)(=O)Cc2ccccc2)S/C1=C/c1cc([N+](=O)[O-])ccc1O	.	8	-14	-11	15*	-5
Cc1nc2ccccn2c1C(O)=C1C(=O)C(=O)N(CCN(C)C)C1c1ccco1 (centres undefined)	-8	.	.	.	.	.
COC1=C/C(=C/c2c(N)n3nc(-c4ccc(C)cc4)sc3nc2=O)C=CC1=O	.	.	11	-44	1	.
COc1ccc2sc(N(CCCN3CCOCC3)C(=O)c3cccc([N+](=O)[O-])c3)nc2c1	47*	.	.	.	.	.
COc1ccc(S(=O)(=O)Nc2ccc3c(c2)CC(=O)N3)cc1F	24	.	.	.	.	.
O=C(Nc1nc(-c2ccc3c(c2)OCO3)cs1)C1CCN(S(=O)(=O)c2ccc(F)cc2)CC1	-15	.	.	.	.	.
C#CCOCCOCCOCCNc1nc(N2CCN(C(=O)C(Cc3cc4ccccc4[nH]3)n3cc(C(N)C(C)CC)nn3)CC2)nc(N2CCN(C(=O)C(Cc3cc4ccccc4[nH]3)n3cc(C(N)C(C)CC)nn3)CC2)n1 (centres undefined)	43*	2	.	-16	-12	0
Cc1cc(Nc2ccc(Br)cc2)c2c([N+](=O)[O-])ccc(C)c2n1	55	.	.	.	.	.
COCCCn1c(=O)/c(=C\c2ccccc2OC(C)C)s/c1=C(/C#N)C(=O)Nc1ccc(C(=O)O)cc1	.	-18	0	1	-1	15*
